# Assay results from PubChem BioAssay (NCATS).
# Values without a mark were called inactive. Records with an inconclusive call do not appear. Entries that show only a call come without a potency. Active and inactive are the calls of the source. Unless noted, calls come from the whole dose curve; as a rule, active = well fitted curve in the direction sought with a large enough effect; inconclusive = small, poorly fitted or top-dose-only effect, or another doubt; inactive = no such curve, though single readings can be large; an effect the other way counts as inactive or inconclusive.
# Assays:
# [1] = molecular target: Lysosomal acid glucosylceramidase (Homo sapiens) (UniProt P04062); assay: Glucocerebrosidase-p2 (AID 348; in the data active = potency below about 10 µM; note: potency is the fitted concentration of half-maximal effect); conditions: purified GBA, blue fluorogenic substrate, 40 min
# Chain of Lysosomal acid glucosylceramidase (Homo sapiens) (P04062 whole entry, looked up): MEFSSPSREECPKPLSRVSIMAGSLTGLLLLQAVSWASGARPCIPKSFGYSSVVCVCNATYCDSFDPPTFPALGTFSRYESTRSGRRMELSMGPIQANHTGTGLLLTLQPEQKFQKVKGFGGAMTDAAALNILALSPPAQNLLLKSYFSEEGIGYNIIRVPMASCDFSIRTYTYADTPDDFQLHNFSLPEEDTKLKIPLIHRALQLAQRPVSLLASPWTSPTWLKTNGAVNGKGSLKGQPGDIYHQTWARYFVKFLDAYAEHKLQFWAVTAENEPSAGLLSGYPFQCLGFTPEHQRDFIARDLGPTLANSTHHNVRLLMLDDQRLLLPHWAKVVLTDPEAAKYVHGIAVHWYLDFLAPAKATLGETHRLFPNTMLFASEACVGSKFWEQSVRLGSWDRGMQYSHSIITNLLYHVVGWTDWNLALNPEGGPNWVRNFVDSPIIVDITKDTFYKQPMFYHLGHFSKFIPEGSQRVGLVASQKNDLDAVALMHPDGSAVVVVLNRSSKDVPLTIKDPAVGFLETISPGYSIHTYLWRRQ
# Procedure, shortened: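 Normal human glucocerebrosidase (0.2 nM) with blue fluorogenic substrate (80 uM final) in citrate/phosphate pH 5.9 with 10mM sodium taurocholate, 0.01% tween-20; 40 min RT, NaOH/glycine stop; fluorescence Ex 365/Em 440; AC50 from a titration from 0.6 nM upwards.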
# [2] = AP1 Signaling Pathway (AID 357; active = well fitted curve in either direction with a large enough effect, not every such curve was filed as active); conditions: ME-180 AP-1-bla reporter, EGF-induced, beta-lactamase ratio, 5 h; at 7.69 µM (top of the series) unless noted
# Procedure, shortened: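 AP-1-bla ME-180 cells with beta-lactamase reporter under AP-1 response element, stimulated with EC50 EGF; compounds titrated, 5 hours at 37 degrees Celsius. CCF4 read at 460/530 nm ratio; positive and negative modulators judged by AC50.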
# [3] = molecular target: Cytochrome P450 1A2 (Homo sapiens) (UniProt P05177); assay: p450-cyp1a2 (AID 410; calls by dose curve; note: potency is the fitted concentration of half-maximal effect); conditions: recombinant CYP1A2, luciferin-ME demethylation, luminescence; series mostly up to 57 µM
# Chain of Cytochrome P450 1A2 (Homo sapiens) (P05177 whole entry, looked up): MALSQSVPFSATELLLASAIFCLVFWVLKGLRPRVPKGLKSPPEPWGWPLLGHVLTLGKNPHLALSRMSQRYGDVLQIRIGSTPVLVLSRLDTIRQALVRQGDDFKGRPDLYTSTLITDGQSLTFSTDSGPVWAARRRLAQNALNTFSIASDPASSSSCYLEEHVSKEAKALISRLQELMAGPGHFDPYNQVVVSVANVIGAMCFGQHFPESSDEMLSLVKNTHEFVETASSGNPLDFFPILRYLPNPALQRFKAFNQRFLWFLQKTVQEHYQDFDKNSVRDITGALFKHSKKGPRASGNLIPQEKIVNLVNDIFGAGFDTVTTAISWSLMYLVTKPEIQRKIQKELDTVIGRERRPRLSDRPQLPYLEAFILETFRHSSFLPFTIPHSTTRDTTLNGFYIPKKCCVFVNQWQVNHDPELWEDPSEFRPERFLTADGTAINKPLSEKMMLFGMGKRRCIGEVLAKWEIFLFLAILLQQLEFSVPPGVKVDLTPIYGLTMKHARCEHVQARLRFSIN
# Procedure, shortened: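 Read-out is luminescence from luciferin produced by CYP1A2 demethylation of Luciferin-ME (100uM, at Km). Detection reagent stopped the 60 min NADPH-dependent reaction; signals were normalized to 57 uM furafylline.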
# [4] = NFAT Signaling Pathway (AID 444; active = well fitted curve in either direction with a large enough effect, not every such curve was filed as active;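 note: carbachol stimulus at about its EC50 of 1 µM final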); conditions: Jurkat NFAT-bla M1, carbachol, beta-lactamase ratio, 5 h; at 7.69 µM (top of the series) unless noted
# Procedure, shortened: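 Jurkat cells with NFAT-driven β-lactamase reporter and co-expressed M1 receptor, stimulated with carbachol (final 1 uM, ~EC50), compound titration, 5 h at 37 °C. CCF4 loaded 1 h at RT; 460/530 nm ratio gave %activity and AC50.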
# [5] = Stat Signaling Pathway (AID 446; active = well fitted curve in either direction with a large enough effect, not every such curve was filed as active;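 note: ME-180 cervical cancer cells given 40 pM IL-6 alongside compound; SIE-controlled beta-lactamase reporter measured as 460/530 nm FRET emission ratio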); conditions: ME-180 SIE beta-lactamase reporter, IL-6 stimulated, 5 h; series mostly up to 7.69 µM
# Procedure, shortened: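 Compound effects on IL-6-induced STAT reporter activity were measured in ME-180 cells. After overnight culture, cells were co-treated with 40 pM IL-6 for 5 hrs before beta-lactamase substrate loading at room temperature.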
# [6] = molecular target: Glucocorticoid receptor (Homo sapiens) (UniProt P04150); assay: GR-GFP Redistribution (AID 450;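 active = compounds whose dose series gives a full or clear partial fitted curve of increased nuclear translocation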; note: potency is the fitted concentration of half-maximal effect); conditions: U2OS GR-GFP nuclear translocation, laser cytometry, 2 h
# Chain of Glucocorticoid receptor (Homo sapiens) (P04150 whole entry, looked up, the tested form may be a part): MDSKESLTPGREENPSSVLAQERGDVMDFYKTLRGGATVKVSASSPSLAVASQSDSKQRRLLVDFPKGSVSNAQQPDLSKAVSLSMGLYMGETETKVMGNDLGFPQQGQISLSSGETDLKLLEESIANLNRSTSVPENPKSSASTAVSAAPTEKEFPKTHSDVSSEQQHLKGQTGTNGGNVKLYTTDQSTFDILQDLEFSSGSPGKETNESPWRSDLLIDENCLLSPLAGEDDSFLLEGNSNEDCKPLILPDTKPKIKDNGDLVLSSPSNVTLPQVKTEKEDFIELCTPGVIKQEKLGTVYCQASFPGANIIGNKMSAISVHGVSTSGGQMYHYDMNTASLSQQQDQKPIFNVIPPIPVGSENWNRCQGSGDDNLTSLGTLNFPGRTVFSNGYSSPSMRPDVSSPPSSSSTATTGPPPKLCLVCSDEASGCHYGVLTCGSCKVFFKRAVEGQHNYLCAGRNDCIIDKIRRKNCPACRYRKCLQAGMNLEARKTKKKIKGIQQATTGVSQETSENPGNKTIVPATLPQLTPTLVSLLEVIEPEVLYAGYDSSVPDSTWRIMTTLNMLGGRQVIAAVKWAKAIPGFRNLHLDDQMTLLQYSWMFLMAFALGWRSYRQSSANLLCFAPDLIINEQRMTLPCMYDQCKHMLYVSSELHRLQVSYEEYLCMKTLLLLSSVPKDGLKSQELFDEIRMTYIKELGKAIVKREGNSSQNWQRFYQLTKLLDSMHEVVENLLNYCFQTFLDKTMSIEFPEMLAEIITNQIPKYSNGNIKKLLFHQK
# [7] = molecular target: Glucocorticoid receptor (Homo sapiens) (UniProt P04150); assay: GR-EFC Redistribution (AID 451; calls by dose curve; note: potency is the fitted concentration of half-maximal effect); conditions: CHO-K1 GR-EFC translocation, beta-gal luminescence, 2 h
# Procedure, shortened: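 CHO-K1 cells expressing nuclear EA and GR-ED fragments of b-gal; compounds titrated up to 46 uM final, 2 h at 37 C. GR nuclear translocation read as complemented b-gal luminescence after 1 h RT detection.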
# [8] = molecular target: Mitogen-activated protein kinase 10 (Mus musculus) (UniProt Q61831); assay: JNK3 AlphaScreen Assay (AID 530; active = well fitted curve in either direction with a large enough effect, not every such curve was filed as active;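 note: kinase came from lysate of stimulated human HepG2 cells; signal reports phosphorylation of biotinylated GST-cJun 1-79 at Ser73 with 10 µM ATP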); conditions: JNK3 lysate, c-Jun phosphorylation; series mostly up to 57.1 µM
# Procedure, shortened: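 HepG2 lysate (IL-1b/TNFa pre-activated) + biotin-GST-cJun 1-79 + anti-pSer73 cJun; cpd titration, 15 min RT; ATP 10 uM start; Tris pH 7.6, MgCl2, DTT, vanadate; beads in EDTA buffer; AlphaScreen.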
# [9] = molecular target: Cytochrome P450 3A4 (Homo sapiens) (UniProt P08684); assay: qHTS Assay for Activators of Cytochrome P450 3A4 (AID 885); conditions: recombinant CYP3A4, Luciferin-PPXE luminescence, 60 min; series mostly up to 57.1 µM; note: nearly all actives have a fitted effect of over 65% in size
# Chain of Cytochrome P450 3A4 (Homo sapiens) (P08684 whole entry, looked up): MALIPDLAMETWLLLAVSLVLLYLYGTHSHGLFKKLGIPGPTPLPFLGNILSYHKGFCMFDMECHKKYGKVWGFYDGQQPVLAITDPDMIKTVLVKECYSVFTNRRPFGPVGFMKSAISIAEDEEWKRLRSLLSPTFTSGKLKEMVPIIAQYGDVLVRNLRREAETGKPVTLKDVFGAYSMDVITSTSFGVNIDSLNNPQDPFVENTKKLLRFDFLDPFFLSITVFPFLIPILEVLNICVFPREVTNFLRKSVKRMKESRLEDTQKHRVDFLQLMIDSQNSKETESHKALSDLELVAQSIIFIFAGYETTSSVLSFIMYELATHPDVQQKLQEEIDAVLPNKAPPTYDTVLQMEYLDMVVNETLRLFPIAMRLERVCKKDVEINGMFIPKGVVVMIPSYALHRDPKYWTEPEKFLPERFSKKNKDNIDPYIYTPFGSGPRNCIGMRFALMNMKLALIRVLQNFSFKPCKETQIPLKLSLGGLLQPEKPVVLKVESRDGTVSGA
# Procedure, shortened: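 CYP3A4 activity: Luciferin-PPXE O-dealkylation, 25uM substrate, 200mM KPO4, RT throughout. Read-out is luciferase luminescence; higher values reflect activation.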
# [10] = molecular target: Dual specificity protein kinase CLK4 (Homo sapiens) (UniProt Q9HAZ1); assay: qHTS Assay for Inhibitors of CDC-like Kinase 4 (ADP-FP Assay) (AID 1795); conditions: Transcreener ADP fluorescence polarization; series mostly up to 50 µM;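 note: recombinant human CLK4 phosphorylating RS repeat peptide at 1 µM ATP; nearly all actives have a fitted effect of over 60% in size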
# Chain of Dual specificity protein kinase CLK4 (Homo sapiens) (Q9HAZ1 whole entry, looked up): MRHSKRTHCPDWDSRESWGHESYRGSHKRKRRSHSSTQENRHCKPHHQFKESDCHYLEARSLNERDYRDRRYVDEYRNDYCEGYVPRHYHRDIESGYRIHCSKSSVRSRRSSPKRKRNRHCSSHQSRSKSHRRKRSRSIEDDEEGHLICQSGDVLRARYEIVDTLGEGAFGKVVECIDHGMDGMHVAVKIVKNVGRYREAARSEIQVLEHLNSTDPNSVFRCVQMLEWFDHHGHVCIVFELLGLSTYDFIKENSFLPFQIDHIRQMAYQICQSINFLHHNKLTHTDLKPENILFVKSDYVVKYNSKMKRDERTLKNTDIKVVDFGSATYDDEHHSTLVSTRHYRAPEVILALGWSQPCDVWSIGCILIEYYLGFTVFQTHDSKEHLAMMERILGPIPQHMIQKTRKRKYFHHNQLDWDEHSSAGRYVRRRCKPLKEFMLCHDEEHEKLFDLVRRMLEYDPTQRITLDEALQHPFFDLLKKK
# Procedure, shortened: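 Clk4 6.25 nM; RS peptide 100 uM; ATP 1 uM; 25 mM Tris pH 7.5, 10 mM MgCl2; 1 h reaction. ADP detected via antibody/orange tracer FP displacement; TG003 positive control.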
# [11] = molecular target: Ubiquitin carboxyl-terminal hydrolase 1 (Homo sapiens) (UniProt O94782); assay: Inhibitors of USP1/UAF1: Pilot qHTS (AID 504865); conditions: purified USP1/UAF1, Ub-rhodamine cleavage fluorescence; series mostly up to 54.9 µM;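 note: rhodamine fluorescence freed from ubiquitin-rhodamine substrate followed over time; top concentration of the series differs between compounds; nearly all actives have a fitted effect of over 35% in size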
# Chain of Ubiquitin carboxyl-terminal hydrolase 1 (Homo sapiens) (O94782 whole entry, looked up): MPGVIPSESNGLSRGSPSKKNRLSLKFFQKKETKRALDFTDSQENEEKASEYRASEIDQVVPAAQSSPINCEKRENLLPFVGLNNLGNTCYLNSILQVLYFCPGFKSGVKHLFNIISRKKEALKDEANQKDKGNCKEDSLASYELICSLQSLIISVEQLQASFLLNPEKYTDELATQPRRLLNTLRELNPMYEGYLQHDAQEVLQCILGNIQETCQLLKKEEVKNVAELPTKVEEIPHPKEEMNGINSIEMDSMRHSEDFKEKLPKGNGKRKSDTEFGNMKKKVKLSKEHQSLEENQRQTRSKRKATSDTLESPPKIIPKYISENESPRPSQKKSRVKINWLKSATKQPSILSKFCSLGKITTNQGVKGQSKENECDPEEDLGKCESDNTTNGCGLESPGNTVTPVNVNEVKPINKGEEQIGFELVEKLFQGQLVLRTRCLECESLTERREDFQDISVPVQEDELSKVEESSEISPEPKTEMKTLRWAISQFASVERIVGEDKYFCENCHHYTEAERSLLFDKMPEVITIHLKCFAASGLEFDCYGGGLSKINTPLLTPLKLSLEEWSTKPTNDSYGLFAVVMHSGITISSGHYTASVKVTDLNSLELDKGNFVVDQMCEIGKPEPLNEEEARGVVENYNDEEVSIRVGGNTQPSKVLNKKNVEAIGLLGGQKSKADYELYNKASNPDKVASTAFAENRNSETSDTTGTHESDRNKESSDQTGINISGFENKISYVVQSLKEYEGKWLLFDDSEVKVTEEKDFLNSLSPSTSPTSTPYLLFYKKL
# Procedure, shortened: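 In 50mM HEPES pH 7.8 containing 0.5mM EDTA, 1mM TCEP, 0.1 mg/ml BSA and 0.01% Tween-20, 1nM USP1/UAF1 is exposed to compound for 15 min, then Ub-Rho (150nM final) is added and fluorescence is read over time.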
# [12] = molecular target: Glutathione peroxidase 1 (Homo sapiens) (UniProt P07203); assay: Primary qHTS Assay for Inhibitors of Recombinant Selenoprotein Glutathione Peroxidase 1 (GPX1) (AID 1845191); conditions: recombinant GPX1, GR-coupled NADPH fluorescence, 15 min; series mostly up to 48.8 µM; note: nearly all actives have a fitted effect of over 65% in size
# Chain of Glutathione peroxidase 1 (Homo sapiens) (P07203 whole entry, looked up): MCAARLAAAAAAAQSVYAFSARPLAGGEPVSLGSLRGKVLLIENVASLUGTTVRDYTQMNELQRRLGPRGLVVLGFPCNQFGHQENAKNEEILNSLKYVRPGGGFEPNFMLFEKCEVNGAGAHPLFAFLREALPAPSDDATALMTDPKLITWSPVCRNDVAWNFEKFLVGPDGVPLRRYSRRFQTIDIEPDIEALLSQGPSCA
# Procedure, shortened: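 GR-coupled readout: NADPH consumption tracked by fluorescence, ex 340/em 450 nm, at t=0 and after 15 min at RT. Final mix 10 nM GPX1, 1 mM GSH, 0.5 mM CHP, 0.5 mM NADPH, 100 nM GR, 0.01% BSA, following 30 min enzyme–compound preincubation.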
# [13] = qHTS Assay for Identification of Small Molecule Agonists for Hypoxia Response Element Signaling Pathway (AID 914; active = well fitted activation curve with a large enough effect in the signal ratio, with a control signal flat, not every such curve was filed as active; the % refers to the signal ratio); conditions: ME-180 (cervical carcinoma) HRE-bla reporter, beta-lactamase ratio, CoCl2, 17 h; activation: active compounds read high
# Procedure, shortened: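 Read-out: CCF4 FRET ratio of 460nm to 530nm emission (excitation 405nm) after 2.5 hours at room temperature, taken from HRE-bla ME-180 cells that had been exposed to compound and EC50 CoCl2 for 17 hours.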
# [14] = HepG2 viability counterscreen (readout 2: ATP content) against the NCATS DSHEA and TCM libraries (AID 1794840); conditions: ATP content luminescence; series mostly up to 27.3 µM
# Procedure, shortened: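 Same wells read twice: first fluorescence from cleaved GF-AFC substrate (25 uM final, 30 min, 37C) for live-cell protease, then CellTiter-Glo luminescence after 30 min at room temperature for ATP. HepG2 cells were exposed ~24 h to substances.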
# [15] = molecular target: Phospholipid hydroperoxide glutathione peroxidase GPX4 (Homo sapiens) (UniProt P36969); assay: Primary qHTS Assay for Inhibitors of Recombinant Selenoprotein Glutathione Peroxidase 4 (GPX4) (AID 1845192); conditions: recombinant GPX4, GR-coupled NADPH fluorescence, 15 min; series mostly up to 50 µM; note: potency is the fitted concentration of half-maximal effect; nearly all actives have a fitted effect of over 65% in size
# Chain of Phospholipid hydroperoxide glutathione peroxidase GPX4 (Homo sapiens) (P36969 whole entry, looked up): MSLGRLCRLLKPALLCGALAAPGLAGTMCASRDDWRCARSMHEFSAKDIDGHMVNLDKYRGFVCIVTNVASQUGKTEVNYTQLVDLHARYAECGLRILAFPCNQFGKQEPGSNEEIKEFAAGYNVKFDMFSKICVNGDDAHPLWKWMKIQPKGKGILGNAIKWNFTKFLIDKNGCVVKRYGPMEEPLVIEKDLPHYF
# Procedure, shortened: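 Steps: GPX4 plus compound, 30 min RT; add GR/GSH/NADPH master mix; start with cumene hydroperoxide; read 340/450 nm fluorescence at 0 and 15 min. Finals were 200 nM GPX4, 1 mM GSH, 0.5 mM CHP, 0.5 mM NADPH, 100 nM GR.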
# [16] = molecular target: Cytochrome P450 2D6 (Homo sapiens) (UniProt P10635); assay: qHTS for inhibitors of CYP2D6 against the NCATS DSHEA and TCM libraries (AID 1919972); conditions: CYP2D6 enzymatic inhibition, luminescence qHTS; series mostly up to 34.1 µM
# Procedure, shortened: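 qHTS, concentration–response format with most substances from 19.5 nM. CYP2D6 + pro-luciferin substrate, 15 min with compound, then 1x NADPH regen, 30–45 min RT dark. Glo detection 30 min, luminescence. Quinidine control.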
# [17] = molecular target: Cytochrome P450 2C9 (Homo sapiens) (UniProt P11712); assay: qHTS for inhibitors of CYP2C9 against the NCATS DSHEA and TCM libraries (AID 1919973); conditions: recombinant CYP2C9 enzyme activity, luminescence; series mostly up to 34.1 µM; note: potency is the fitted concentration of half-maximal effect
# Chain of Cytochrome P450 2C9 (Homo sapiens) (P11712 whole entry, looked up, canonical isoform): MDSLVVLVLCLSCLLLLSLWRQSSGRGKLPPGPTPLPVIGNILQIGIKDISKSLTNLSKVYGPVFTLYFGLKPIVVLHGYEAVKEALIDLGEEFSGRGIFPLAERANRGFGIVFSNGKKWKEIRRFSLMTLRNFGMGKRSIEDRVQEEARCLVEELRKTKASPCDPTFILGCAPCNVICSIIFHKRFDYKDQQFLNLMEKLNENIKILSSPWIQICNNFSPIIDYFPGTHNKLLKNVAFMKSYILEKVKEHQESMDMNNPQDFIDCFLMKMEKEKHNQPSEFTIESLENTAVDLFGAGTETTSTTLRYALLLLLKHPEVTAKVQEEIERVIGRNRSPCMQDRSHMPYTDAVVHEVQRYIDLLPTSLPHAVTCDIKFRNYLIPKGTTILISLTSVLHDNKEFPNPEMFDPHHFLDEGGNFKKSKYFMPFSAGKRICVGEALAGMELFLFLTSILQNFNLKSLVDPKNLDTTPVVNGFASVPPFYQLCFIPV
# Procedure, shortened: (§1)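 Isoform-specific enzyme and substrate levels; enzyme-free wells as background. Reaction: 1x NADPH regenerating system, 30-45 min, room temperature, shielded from light; luminescent detection reagent added, 30 min.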
# [18] = molecular target: Cytochrome P450 2C19 (Homo sapiens) (UniProt P33261); assay: qHTS for inhibitors of CYP2C19 against the NCATS DSHEA and TCM libraries (AID 1919974); conditions: CYP2C19 enzyme inhibition, luminescence qHTS; series mostly up to 34.1 µM;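 note: luminescence from luciferin released by CYP2C19 oxidation of a pro-luciferin substrate; potency is the fitted concentration of half-maximal effect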
# Procedure, shortened: as §1
# [19] = KB-3-1 P-gp reporter qHTS against the NCATS DSHEA and TCM libraries (AID 1919975); conditions: KB-3-1 parental cells, CellTiter-Glo luminescence viability, 72 h; series mostly up to 26.1 µM
# Procedure, shortened: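 KB-3-1 parental line, 1536-well qHTS: cells seeded, ~4 h attachment, pintool compound addition, ~72 h at 37C, then CellTiter-Glo, 30 min RT, luminescence. Concentration-response format.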
# [20] = qHTS Counterscreen for compound interference against the NCATS DSHEA and TCM libraries (AID 1919978); conditions: firefly luciferase detection reagent interference, luminescence;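 note: compounds preincubated with 1 µM D-luciferin or buffer before detection reagent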
# Procedure, shortened: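 Compounds, titrated from 19.5 nM to 39.8 uM final, were pinned onto 1 uM D-luciferin or plain 100 mM potassium phosphate. After 15 min at room temperature, luciferin detection reagent was added for 30 min before the luminescence read.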
# [21] = Dual reporter qHTS for agonist of Pregnane X Receptor (hPXR) against the NCATS DSHEA and TCM libraries: Fluorescence readout (AID 1920058); conditions: PXR dual reporter cells; series mostly up to 40 µM
# Procedure, shortened: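 In this qHTS counter-read, reporter-bearing HepG2 cells in charcoal-stripped serum received substances for approximately 24 h before viability was assessed fluorometrically with CellTiter-Fluor.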
# [22] = molecular target: Nuclear receptor subfamily 1 group I member 2 (Homo sapiens) (UniProt O75469); assay: Dual reporter qHTS for antagonist of Pregnane X Receptor (hPXR) against the NCATS DSHEA and TCM libraries: Luminescence Readout (AID 1920060); conditions: hPXR dual reporter cells, luciferase luminescence, antagonist mode; series mostly up to 40 µM;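 note: HepG2 cells carrying hPXR luciferase reporter stimulated with rifampicin at 2 µM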
# Chain of Nuclear receptor subfamily 1 group I member 2 (Homo sapiens) (O75469 whole entry, looked up): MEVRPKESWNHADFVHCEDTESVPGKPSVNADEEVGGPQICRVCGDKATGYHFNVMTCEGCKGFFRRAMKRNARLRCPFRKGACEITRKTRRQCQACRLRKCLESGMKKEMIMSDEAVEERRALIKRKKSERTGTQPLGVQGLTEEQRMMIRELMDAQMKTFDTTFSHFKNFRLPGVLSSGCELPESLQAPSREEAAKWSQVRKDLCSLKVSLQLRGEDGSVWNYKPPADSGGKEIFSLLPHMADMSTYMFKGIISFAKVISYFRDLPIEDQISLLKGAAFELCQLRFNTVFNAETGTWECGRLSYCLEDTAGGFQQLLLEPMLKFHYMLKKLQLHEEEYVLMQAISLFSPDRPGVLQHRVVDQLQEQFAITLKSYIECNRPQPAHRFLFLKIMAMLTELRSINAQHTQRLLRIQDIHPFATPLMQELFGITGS
# Procedure, shortened: (§2)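 Antagonist mode: rifampicin 2 uM final co-added with compounds to hPXR-LucHepG2 cells for 24 h at 37C. Viability by CellTiter-Fluor, Ex/Em 405/540 nm, 1 h; reporter by ONE-Glo luminescence.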
# [23] = Dual reporter qHTS for antagonist of Pregnane X Receptor (hPXR) against the NCATS DSHEA and TCM libraries: Fluorescence Readout (AID 1920061); conditions: PXR dual reporter cells, antagonist mode; series mostly up to 40 µM
# Procedure, shortened: as §2
structure (smiles),measurement,setting,value
CCNc1ncc2nc(CCc3ccccc3)c(=O)n(Cc3cccc(OC)c3)c2n1,Potency,[1],> 11.4 µM
same,"activity change, negative = inhibition",[2],16.5%
same,Potency,[3],12.6 µM (active)
same,"activity change, negative = inhibition",[4],-6.29%
same,outcome,[5],inactive
same,Potency,[6],> 9.22 µM
same,Potency,[7],> 46 µM
same,Potency,[8],inactive
same,outcome,[9],inactive
same,Potency,[10],inactive
same,Potency,[11],inactive
CN1CCN(c2nc(-c3ccoc3)nc3ccccc23)CC1,Potency,[1],> 11.4 µM
same,"activity change, negative = inhibition",[2],6.84%
same,Potency,[3],1.26 µM (active)
same,"activity change, negative = inhibition",[4],-2.81%
same,outcome,[5],inactive
same,Potency,[6],> 46 µM
same,Potency,[7],> 46 µM
same,Potency,[8],inactive
same,outcome,[9],inactive
same,Potency,[10],inactive
same,Potency,[11],inactive
C=C1/C(=C\C=C2/CCC[C@@]3(C)C2CC[C@@H]3[C@H](C)/C=C\[C@@H](O)C2CC2)C[C@@H](O)C[C@@H]1O (stereo partly specified),Potency,[12],inactive
COc1ccccc1CNc1nc(-c2ccc(C(=O)N(C)C)cc2)nc2ccccc12,"activity change, negative = inhibition",[4],-1.92%
same,Potency,[6],> 46 µM
same,Potency,[7],> 46 µM
same,Potency,[8],inactive
same,activation,[13],25.3%
same,Potency,[10],inactive
same,Potency,[11],inactive
CCCCCCCC/C=C/CCCCCCCC(=O)O,outcome,[14],inactive
same,Potency,[12],inactive
same,Potency,[15],11.2 µM (active)
same,Potency,[16],inactive
same,Potency,[17],14.1 µM (active)
same,Potency,[18],3.55 µM (active)
same,outcome,[19],inactive
same,max response,[20],-3.39%
same,outcome,[21],inactive
same,outcome,[22],inactive
same,outcome,[23],inactive
